Measured values as given in the supplement of paper PMC11732987, “Enantioselective OTUD7B fragment discovery through chemoproteomics screening and high-throughput optimisation” (Communications Chemistry, 2025).

Tests used:
Test in all cases: log2 ratio of Biotin-Ahx-Ub-VS probe labelling (fragment/DMSO); higher = less target engagement (more negative = stronger competition), active = hit call of the paper (q ≤ 0.05, log2 ratio ≤ -1)
Conditions in all cases: compound concentration: 200 uM; treatment time: 3 h
[1] = molecular target: T1, USP19 (UniProt O94966)
T1 sequence (whole entry): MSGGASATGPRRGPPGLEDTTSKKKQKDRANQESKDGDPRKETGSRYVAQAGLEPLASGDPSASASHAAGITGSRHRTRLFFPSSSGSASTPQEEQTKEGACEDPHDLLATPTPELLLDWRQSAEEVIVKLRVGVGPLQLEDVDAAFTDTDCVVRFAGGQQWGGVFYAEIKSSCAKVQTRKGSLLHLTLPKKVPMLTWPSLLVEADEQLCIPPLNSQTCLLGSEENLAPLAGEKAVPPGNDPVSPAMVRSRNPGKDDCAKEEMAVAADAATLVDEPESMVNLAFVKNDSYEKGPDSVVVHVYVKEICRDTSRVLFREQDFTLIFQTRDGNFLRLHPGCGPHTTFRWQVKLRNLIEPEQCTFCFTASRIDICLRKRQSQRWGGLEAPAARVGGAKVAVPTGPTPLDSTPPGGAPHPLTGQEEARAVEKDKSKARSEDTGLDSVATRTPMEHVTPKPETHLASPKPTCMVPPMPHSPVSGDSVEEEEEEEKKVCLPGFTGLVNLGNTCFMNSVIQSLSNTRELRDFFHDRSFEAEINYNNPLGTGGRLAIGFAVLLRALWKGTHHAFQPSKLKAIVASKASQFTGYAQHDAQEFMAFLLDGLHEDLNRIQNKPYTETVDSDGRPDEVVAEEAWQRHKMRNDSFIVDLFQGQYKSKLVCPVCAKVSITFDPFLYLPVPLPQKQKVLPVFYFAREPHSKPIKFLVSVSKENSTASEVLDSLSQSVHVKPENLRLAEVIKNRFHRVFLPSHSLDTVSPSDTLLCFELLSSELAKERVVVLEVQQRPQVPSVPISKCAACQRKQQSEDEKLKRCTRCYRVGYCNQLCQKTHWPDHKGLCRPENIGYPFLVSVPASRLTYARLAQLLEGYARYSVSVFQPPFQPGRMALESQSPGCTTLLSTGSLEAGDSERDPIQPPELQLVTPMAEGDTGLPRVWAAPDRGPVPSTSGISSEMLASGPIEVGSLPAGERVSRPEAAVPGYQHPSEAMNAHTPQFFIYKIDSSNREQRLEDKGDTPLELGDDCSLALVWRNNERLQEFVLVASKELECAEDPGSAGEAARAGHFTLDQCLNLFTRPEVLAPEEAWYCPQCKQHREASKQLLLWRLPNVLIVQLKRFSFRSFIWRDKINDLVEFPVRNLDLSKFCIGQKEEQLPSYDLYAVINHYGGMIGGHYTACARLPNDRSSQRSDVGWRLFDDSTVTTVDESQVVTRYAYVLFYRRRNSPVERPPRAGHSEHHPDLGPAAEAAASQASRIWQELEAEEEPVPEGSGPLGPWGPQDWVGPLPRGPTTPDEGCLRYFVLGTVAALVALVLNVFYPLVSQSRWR
Summary of the method: (§1)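 HEK293T lysate in Tris/CHAPS/IGEPAL buffer with protease inhibitors (495 µg per sample) was given fragment at 200 µM or vehicle for 3 h, in triplicate. It then received Biotin-Ahx-Ub-VS at 0.5 µM final for 1 h. Labelled DUBs were NeutrAvidin-enriched, digested with LysC and trypsin, and run by diaPASEF LC-MS/MS. Values are average log2 fragment/vehicle ratios by unpaired t-test on global-median-normalised Spectronaut quantities of proteins with ≥2 unique peptides.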

[2] = molecular target: USP24 (UniProt Q9UPU5)
Sequence of USP24 (Q9UPU5 whole entry): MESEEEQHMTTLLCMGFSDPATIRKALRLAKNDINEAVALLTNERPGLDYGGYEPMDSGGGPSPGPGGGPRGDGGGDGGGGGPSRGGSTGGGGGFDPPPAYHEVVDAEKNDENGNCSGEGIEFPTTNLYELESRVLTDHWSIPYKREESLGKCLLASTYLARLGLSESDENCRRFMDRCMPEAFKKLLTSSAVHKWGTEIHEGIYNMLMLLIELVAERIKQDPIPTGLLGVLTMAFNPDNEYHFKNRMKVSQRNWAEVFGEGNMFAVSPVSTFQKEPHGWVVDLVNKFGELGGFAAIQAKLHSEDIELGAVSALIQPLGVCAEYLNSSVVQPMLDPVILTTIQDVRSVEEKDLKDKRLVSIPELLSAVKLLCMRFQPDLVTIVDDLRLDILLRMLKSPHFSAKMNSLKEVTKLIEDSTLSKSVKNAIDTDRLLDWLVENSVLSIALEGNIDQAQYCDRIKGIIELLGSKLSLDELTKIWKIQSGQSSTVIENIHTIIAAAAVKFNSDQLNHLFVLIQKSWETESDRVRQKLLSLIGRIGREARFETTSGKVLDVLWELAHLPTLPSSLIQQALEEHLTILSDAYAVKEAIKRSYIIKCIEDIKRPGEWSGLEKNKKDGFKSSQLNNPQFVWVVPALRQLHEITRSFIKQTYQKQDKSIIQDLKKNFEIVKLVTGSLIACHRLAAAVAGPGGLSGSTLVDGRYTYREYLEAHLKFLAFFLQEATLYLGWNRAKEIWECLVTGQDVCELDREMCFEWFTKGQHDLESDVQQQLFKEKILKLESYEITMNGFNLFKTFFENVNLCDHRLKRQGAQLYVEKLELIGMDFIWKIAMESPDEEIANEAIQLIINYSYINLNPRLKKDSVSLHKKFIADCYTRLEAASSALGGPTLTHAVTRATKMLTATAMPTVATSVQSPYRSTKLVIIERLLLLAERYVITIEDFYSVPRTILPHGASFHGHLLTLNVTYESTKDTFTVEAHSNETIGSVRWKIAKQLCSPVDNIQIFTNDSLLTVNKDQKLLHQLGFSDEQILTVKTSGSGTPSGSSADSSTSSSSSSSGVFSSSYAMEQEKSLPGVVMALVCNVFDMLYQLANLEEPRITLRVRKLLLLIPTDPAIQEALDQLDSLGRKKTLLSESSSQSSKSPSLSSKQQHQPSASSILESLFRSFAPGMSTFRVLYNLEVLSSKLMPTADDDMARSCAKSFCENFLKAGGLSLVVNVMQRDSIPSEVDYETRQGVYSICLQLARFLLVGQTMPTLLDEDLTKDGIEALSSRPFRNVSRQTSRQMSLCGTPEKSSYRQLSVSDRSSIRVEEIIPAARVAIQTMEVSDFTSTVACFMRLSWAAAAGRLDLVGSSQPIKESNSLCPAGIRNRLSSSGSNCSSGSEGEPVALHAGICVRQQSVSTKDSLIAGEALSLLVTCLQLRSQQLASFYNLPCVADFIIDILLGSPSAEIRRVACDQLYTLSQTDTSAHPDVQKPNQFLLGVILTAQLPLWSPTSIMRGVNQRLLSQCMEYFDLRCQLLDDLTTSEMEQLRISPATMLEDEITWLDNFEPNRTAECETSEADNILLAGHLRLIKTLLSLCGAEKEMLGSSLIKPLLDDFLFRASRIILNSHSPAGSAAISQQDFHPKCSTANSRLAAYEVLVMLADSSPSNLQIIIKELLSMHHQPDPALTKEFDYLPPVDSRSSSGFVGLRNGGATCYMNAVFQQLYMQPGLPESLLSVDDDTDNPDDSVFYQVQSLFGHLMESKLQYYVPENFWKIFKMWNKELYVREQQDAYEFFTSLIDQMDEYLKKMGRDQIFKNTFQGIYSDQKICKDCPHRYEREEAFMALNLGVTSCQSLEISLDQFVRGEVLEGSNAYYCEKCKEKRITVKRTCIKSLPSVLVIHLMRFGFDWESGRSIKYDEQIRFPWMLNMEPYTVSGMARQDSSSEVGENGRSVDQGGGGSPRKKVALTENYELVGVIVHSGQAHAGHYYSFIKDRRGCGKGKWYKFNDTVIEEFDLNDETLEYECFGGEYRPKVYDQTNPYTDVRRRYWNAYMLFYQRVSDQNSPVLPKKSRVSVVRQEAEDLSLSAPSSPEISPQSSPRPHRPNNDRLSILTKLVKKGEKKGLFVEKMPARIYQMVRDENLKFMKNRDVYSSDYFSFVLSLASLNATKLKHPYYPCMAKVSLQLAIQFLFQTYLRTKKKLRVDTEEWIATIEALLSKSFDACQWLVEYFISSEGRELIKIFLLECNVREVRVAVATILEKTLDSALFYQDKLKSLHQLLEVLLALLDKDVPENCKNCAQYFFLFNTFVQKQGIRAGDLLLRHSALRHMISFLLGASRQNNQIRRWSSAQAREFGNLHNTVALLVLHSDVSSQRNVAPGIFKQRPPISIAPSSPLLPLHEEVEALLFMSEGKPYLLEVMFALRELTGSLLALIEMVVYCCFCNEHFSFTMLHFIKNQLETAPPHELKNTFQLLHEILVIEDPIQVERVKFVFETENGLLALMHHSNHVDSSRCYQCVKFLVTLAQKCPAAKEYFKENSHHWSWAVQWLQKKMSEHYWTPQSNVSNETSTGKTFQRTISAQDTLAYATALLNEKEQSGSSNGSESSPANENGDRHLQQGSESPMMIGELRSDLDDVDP
Summary of the method: as §1

[3] = molecular target: T2, USP25 (UniProt Q9UHP3)
T2 sequence (whole entry): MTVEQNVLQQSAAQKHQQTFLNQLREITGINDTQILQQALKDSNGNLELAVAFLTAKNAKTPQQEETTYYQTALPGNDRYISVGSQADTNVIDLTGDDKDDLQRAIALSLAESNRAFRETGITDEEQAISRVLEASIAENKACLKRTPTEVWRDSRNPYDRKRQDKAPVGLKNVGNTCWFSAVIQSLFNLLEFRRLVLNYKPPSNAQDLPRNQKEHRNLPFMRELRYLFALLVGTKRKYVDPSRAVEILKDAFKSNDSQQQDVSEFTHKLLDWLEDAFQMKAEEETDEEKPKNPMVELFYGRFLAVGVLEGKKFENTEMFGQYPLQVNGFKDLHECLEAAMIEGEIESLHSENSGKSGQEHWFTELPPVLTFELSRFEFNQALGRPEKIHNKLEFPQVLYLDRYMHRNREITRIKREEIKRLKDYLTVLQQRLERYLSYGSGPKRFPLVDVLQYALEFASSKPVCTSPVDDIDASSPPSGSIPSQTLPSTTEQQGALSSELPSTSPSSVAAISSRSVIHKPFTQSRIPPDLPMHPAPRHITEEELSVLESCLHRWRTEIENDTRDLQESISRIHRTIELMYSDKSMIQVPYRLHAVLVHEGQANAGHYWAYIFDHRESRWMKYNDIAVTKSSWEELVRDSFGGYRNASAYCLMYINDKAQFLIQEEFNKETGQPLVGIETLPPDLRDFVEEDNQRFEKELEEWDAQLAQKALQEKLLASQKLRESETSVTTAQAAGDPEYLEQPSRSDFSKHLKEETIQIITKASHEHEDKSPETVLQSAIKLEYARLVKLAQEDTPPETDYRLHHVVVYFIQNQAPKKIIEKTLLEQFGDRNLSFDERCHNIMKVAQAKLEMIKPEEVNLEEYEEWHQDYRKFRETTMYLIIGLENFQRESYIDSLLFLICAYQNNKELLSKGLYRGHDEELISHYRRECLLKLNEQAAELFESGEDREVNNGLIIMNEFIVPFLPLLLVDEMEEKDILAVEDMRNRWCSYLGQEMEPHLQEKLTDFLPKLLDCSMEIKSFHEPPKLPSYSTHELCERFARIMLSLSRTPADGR
Summary of the method: as §1

[4] = molecular target: T3, USP28 (UniProt Q96RU2)
T3 sequence (whole entry): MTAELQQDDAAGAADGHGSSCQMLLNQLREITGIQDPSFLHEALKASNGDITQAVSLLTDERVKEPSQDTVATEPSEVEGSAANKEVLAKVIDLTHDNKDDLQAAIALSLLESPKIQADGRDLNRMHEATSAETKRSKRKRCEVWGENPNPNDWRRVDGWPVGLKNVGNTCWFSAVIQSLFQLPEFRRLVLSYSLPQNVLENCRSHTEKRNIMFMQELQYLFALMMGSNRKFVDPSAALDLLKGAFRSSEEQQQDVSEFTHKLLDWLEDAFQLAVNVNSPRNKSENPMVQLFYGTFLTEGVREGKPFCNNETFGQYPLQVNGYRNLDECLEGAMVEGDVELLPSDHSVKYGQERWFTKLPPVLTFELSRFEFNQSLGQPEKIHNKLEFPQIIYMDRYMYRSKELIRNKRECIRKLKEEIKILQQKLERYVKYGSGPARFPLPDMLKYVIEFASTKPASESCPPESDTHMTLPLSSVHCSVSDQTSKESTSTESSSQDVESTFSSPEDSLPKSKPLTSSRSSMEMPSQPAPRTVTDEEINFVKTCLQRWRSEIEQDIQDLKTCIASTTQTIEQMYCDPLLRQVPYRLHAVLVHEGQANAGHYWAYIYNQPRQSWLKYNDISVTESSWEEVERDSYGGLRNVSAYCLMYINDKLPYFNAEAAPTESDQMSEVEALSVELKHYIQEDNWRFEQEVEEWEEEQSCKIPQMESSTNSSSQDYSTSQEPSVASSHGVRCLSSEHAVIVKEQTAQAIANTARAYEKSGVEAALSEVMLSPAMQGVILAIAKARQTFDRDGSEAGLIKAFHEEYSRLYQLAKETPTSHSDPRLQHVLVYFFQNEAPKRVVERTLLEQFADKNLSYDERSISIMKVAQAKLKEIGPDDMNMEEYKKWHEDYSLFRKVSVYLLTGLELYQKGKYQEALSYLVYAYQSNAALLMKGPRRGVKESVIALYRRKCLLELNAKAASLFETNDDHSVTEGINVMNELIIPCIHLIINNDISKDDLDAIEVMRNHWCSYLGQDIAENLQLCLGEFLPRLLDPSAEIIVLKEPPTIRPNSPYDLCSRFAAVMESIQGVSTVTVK
Summary of the method: as §1

Measured: log2 ratio of Biotin-Ahx-Ub-VS probe labelling

Cc1noc(C)c1CNC(=O)CCl
inactive: [1] -0.666 | [2] -0.8 | [3] -0.554 | [4] -0.971
